PubChem BioAssay
Calls of active or inactive are those of the source.

How the values were obtained:
[1] = small molecules captured by biotinylated probe aFSTL3 – biochemical, small-molecule microarray, fluorescence 635/667, stem cell growth factor project, primary screen (AID 1064); settings: higher = more signal;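 also: measures binding of the biotinylated anti-FSTL3 antibody to printed compounds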
[2] = binders from COS7 lysate, DM2A8 probe, primary screen, torsin A project, cell lysate, small-molecule microarray, fluorescence 635/667 (AID 1065); settings: higher = more signal, COS7 lysate expressing mutant human TOR1A
[3] = small molecules captured by biotinylated probe aFGF2 – biochemical, small-molecule microarray, fluorescence 635/667, stem cell growth factor project, primary screen (AID 1067); settings: higher = more signal;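 also: measures binding of biotinylated aFGF2 protein to printed compounds on slides; z-score merges feature fluorescence and signal-to-noise across triplicate slides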
[4] = small molecules captured by biotinylated probe aFGF10 – biochemical, small-molecule microarray, fluorescence 635/667, stem cell growth factor project, primary screen (AID 1071); settings: higher = more signal;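 also: score merges 667 nm spot intensity and signal to noise from triplicate slides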
[5] = target: Neurogenic locus notch homolog protein 2 (Homo sapiens) (UniProt Q04721); test: small molecules binding Notch2 protein – biochemical, small-molecule microarray, 635 nm fluorescence, stem cell growth factors, primary screen (AID 1073); settings: higher = more signal
[6] = target: Pro-neuregulin-1, membrane-bound isoform (Homo sapiens) (UniProt Q02297); test: small molecules binding neuregulin-1 protein – biochemical, small-molecule microarray, fluorescence 635/667, psychiatric disease protein project, primary screen (AID 1075); settings: NRG1 binding, 635 nm fluorescence, higher = more signal;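 also: score combines 667 nm spot fluorescence with signal to noise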
[7] = tested on: Neuregulin-1 EGF-like domain; test: small molecules binding NRG1 EGF domain – biochemical, small-molecule microarray, 635 nm fluorescence, primary screen (AID 1081); settings: higher = more signal;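 also: binding of the protein to compounds printed on small-molecule microarray slides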
[8] = FRG1 expression reporter modulators in myotubes – cell-based, C2C12 myotubes, firefly/Renilla luciferase, luminescence, FRG1 inhibition for FSHD, primary screen (AID 1084); settings: FRG1 promoter luciferase, higher = more signal, called active from +8 up or from −8 down
[9] = small molecules captured by biotinylated probe aFST – biochemical, small-molecule microarray, fluorescence 635/667, stem cell growth factor project, primary screen (AID 1086); settings: higher = more signal;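 also: score merges 667 nm fluorescence with signal-to-noise of each printed compound spot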
[10] = binders of probe aHhip on microarray, primary screen, stem cell growth factor project, biochemical, small-molecule microarray, fluorescence 635/667 (AID 1087); settings: higher = more signal;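 also: score merges spot fluorescence at 667nm with spot signal to noise ratio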
[11] = tested on: PRMT1 (protein arginine N-methyltransferase 1); test: small molecules binding arginine methyltransferase PRMT1 – biochemical, small-molecule microarray, 635 nm fluorescence, primary screen (AID 1088); settings: higher = more signal;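 also: binding of Prmt1 protein to compounds spotted on small-molecule microarray slides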
[12] = growth effects on S. cerevisiae YJM789 – YJM789 clinical isolate, OD600, 24 h, basal, primary screen (AID 1089); settings: higher = more signal, called active from +8 up or from −8 down;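 also: growth of clinical yeast isolate S. cerevisiae YJM 789 seeded 1000 cells per well; test concentration not given here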
[13] = S. pombe growth modifiers, basal conditions – strain 972, OD600, 24 h, no modulator, primary screen (AID 1090);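 also: basal condition with compound alone and no growth modifier present; test concentration not given here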; settings: S. pombe 972 growth, higher = more signal, called active from +8 up or from −8 down
[14] = budding yeast growth modifiers under rapamycin – strain BY4716, OD600, 96 h, primary screen (AID 1091); also: test concentration not given here; settings: S. cerevisiae BY4716 + rapamycin, higher = more signal, called active from +8 up or from −8 down
[15] = target: Torsin-1A-interacting protein 2 (Homo sapiens) (UniProt Q8NFQ8); test: small molecules binding lysate-expressed LULL1 – cell lysate, human LULL1 lysate, 635/667 nm fluorescence, primary screen (AID 1092); settings: small-molecule microarray, hLULL1 lysate binding, 635 nm fluorescence; higher = more signal;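 also: probe is lysate of COS7 cells overexpressing human LULL1; score merges per-feature 667 nm fluorescence with signal-to-noise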
[16] = optical density change of DRC41 E. coli – strain DRC41, OD650, 24 h, E. coli filamentation project, primary screen (AID 1093);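 also: MC1000 strain lacking acrAB efflux and sulA so SOS filamentation is blocked; test concentration not given here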; settings: E. coli DRC41 growth, higher = more signal, called active from +8 up or from −8 down
[17] = probe aLefty2 binding to arrayed compounds – biochemical, biotinylated probe, 635/667 nm fluorescence, primary screen (AID 1094); settings: small-molecule microarray, higher = more signal;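 also: score merges spot fluorescence near 667 nm with spot signal-to-noise ratio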
[18] = tested on: Noggin (protein binding on small-molecule microarray); test: small molecules binding Noggin protein – biochemical, 635/667 nm fluorescence, primary screen (AID 1095); settings: 635 nm fluorescence, higher = more signal;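 also: score merges 667 nm feature fluorescence with signal to noise over triplicate slides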
[19] = target: Neurogenic locus notch homolog protein 3 (Homo sapiens) (UniProt Q9UM47); test: small molecules binding NOTCH3 protein – biochemical, 635/667 nm fluorescence, primary screen (AID 1096); settings: small-molecule microarray, 635 nm fluorescence, higher = more signal
[20] = probe aEGFR binding to arrayed compounds – biochemical, biotinylated probe, 635/667 nm fluorescence, primary screen (AID 1097); settings: small-molecule microarray, higher = more signal;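 also: probe is a biotinylated anti-EGFR antibody binding compounds printed on slides; score combines fluorescence near 667 nm and signal to noise of each spot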

Torsin-1A-interacting protein 2 (Homo sapiens), sequence (Q8NFQ8 whole entry, looked up): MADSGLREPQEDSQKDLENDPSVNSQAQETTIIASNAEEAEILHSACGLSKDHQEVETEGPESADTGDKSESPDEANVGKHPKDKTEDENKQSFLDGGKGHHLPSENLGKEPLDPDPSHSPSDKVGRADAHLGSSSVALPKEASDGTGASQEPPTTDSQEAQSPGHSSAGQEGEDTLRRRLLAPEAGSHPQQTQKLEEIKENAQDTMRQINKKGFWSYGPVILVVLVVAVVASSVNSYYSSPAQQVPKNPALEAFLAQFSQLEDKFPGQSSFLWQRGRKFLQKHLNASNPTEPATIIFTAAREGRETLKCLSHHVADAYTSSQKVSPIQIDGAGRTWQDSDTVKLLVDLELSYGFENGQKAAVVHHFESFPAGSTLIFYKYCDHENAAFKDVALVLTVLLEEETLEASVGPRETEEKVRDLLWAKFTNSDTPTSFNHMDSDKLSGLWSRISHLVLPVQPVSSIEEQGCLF
Neurogenic locus notch homolog protein 2 (Homo sapiens), sequence (Q04721 whole entry, looked up, canonical isoform): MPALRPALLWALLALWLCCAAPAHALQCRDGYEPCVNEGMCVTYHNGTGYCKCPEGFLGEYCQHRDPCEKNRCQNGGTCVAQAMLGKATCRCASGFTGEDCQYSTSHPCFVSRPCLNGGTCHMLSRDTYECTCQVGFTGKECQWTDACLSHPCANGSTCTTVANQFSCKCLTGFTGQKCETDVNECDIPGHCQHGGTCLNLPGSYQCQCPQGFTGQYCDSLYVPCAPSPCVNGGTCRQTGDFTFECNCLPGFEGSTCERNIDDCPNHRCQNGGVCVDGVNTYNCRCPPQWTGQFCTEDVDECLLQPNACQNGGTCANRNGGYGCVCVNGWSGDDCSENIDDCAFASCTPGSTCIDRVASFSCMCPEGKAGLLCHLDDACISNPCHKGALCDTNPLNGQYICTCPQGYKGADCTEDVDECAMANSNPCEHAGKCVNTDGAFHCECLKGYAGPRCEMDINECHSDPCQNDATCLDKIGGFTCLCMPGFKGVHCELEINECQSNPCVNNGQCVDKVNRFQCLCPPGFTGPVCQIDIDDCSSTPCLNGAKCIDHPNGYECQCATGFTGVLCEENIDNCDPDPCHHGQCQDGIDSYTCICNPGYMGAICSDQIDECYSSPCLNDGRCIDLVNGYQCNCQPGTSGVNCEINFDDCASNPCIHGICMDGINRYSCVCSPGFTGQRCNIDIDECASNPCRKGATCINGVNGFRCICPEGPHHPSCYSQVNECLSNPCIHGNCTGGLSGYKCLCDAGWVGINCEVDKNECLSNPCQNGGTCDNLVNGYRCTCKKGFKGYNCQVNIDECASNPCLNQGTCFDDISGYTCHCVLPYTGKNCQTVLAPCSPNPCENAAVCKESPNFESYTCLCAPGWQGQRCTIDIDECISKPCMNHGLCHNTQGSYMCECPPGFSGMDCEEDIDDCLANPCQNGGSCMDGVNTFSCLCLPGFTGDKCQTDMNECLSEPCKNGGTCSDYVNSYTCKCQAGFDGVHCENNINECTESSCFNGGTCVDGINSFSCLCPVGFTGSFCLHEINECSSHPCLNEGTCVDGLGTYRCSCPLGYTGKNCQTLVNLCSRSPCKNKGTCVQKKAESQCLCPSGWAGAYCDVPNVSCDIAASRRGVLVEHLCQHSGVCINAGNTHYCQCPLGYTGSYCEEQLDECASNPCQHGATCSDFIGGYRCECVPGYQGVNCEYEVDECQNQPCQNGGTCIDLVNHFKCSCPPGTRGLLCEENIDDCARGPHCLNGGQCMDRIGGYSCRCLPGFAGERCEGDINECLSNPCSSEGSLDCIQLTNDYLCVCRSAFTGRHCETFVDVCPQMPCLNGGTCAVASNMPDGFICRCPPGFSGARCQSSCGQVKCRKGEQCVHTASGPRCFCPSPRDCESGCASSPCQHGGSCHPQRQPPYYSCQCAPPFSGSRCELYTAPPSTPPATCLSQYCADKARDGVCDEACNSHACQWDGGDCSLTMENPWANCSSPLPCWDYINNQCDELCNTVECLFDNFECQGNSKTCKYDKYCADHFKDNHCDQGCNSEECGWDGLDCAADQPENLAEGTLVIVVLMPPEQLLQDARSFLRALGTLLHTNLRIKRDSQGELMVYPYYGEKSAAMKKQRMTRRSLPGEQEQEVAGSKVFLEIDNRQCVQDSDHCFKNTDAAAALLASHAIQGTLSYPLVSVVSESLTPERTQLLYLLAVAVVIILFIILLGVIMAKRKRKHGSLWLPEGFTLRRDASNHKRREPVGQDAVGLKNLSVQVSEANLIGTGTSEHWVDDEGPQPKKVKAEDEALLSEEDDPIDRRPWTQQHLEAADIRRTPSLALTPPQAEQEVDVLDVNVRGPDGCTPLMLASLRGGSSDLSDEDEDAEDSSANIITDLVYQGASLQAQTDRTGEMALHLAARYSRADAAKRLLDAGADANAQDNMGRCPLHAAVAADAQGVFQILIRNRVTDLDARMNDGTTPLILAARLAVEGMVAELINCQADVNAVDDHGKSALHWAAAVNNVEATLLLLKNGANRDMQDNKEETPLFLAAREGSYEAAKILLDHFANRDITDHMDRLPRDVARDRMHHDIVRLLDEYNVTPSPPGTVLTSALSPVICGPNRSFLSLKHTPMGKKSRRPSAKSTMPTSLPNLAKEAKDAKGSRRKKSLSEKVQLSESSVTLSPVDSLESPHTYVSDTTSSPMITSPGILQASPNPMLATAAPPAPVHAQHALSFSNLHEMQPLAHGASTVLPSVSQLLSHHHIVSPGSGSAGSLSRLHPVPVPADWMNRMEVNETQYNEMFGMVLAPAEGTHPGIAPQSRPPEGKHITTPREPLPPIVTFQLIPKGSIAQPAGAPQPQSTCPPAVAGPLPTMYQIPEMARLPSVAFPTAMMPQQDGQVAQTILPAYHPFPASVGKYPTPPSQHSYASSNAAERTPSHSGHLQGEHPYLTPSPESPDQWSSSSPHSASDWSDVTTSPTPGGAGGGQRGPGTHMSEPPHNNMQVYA
Pro-neuregulin-1, membrane-bound isoform (Homo sapiens), sequence (Q02297 whole entry, looked up, the tested form may be a part, canonical isoform): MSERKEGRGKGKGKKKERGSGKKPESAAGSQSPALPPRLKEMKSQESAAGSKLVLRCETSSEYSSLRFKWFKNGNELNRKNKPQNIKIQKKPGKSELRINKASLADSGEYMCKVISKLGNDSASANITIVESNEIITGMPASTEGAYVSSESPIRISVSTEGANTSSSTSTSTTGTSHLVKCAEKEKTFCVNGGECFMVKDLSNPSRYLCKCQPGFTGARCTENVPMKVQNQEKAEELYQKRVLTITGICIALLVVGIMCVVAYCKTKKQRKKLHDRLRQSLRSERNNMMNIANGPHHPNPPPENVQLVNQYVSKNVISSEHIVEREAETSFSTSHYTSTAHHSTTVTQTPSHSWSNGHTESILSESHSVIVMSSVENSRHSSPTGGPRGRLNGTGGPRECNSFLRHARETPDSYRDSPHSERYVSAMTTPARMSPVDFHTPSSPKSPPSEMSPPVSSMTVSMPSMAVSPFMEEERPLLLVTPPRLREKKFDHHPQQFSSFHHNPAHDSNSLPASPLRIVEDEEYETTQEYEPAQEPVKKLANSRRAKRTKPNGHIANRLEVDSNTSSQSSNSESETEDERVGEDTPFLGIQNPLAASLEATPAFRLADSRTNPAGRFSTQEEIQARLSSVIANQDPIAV

Row | Compound | composite z-score [1] | composite z-score [2] | composite z-score [3] | composite z-score [4] | composite z-score [5] | composite z-score [6] | composite z-score [7] | z-score [8] | composite z-score [9] | composite z-score [10] | composite z-score [11] | z-score [12] | z-score [13] | z-score [14] | composite z-score [15] | z-score [16] | composite z-score [17] | composite z-score [18] | composite z-score [19] | composite z-score [20]
1 | CCOC(=O)CCN1C(=O)[C@H]2[C@H]3[C@H](O)[C@H](O)CC(=O)[C@@H]3CC[C@H]2C1=O | -0.577 | 0.125 | -0.16 | 0.832 | 0.916 | 0.102 | 0.482 | -0.407 (inactive) | 0.658 | -0.27 | 0.58 | -0.0366 (inactive) | -0.267 (inactive) | -0.0766 (inactive) | 0.846 | -0.353 (inactive) | -0.198 | 0.589 | 0.738 | 0.0004
2 | C=CC[C@@H]1C=C[C@H](ON=C[C@@H](NS(=O)(=O)c2ccc(C)cc2)[C@H](C)C=CCC(=O)OC)[C@@H](CO)O1 | -0.172 | 0.571 | -0.134 | 0.2 | -0.0681 | -0.209 | 0.476 | -0.0545 (inactive) | -0.0961 | 0.289 | -0.248 | -0.605 (inactive) | 0.757 (inactive) | -0.0333 (inactive) | 0.324 | 0.354 (inactive) | -0.11 | 0.659 | -0.531 | -0.0715
3 | CCN1C(C)=C(C(=O)OC)[C@@H](c2ccccc2)N2C(=O)[C@](O)(C(=O)OC)CC(C(C)=O)=C12 | -0.619 | 0.159 | -0.205 | 0.372 | 0.505 | -0.125 | -0.254 | -1.11 (inactive) | 0.101 | -0.0618 | 0.0774 | 0.02 (inactive) | -1.13 (inactive) | 0.712 (inactive) | -0.25 | 0.302 (inactive) | -0.313 | 0.768 | 0.534 | -0.0957
4 | CC1(C)O[C@H]2O[C@H]([C@H](O)CON=C3[C@H]4CCn5c(=O)n(-c6ccccc6)c(=O)n5[C@H]4[C@H](O)[C@@H]4O[C@H]34)[C@H](O)[C@H]2O1 | -0.278 | 0.0391 | -0.154 | 0.157 | 0.0872 | 0.762 | -0.431 | -0.027 (inactive) | -0.081 | -0.0994 | -0.626 | -0.638 (inactive) | -0.347 (inactive) | -0.215 (inactive) | -0.122 | 0.321 (inactive) | -0.212 | 0.426 | -0.412 | -0.219
5 | O=C1[C@H]2CCn3c(=O)n(-c4ccccc4)c(=O)n3[C@H]2[C@H](O)[C@@H]2O[C@H]12 | -0.561 | -0.0619 | -0.0667 | 0.328 | 0.164 | 1.63 | -0.125 | -0.217 (inactive) | -0.0545 | -0.305 | -0.0775 | 0.689 (inactive) | -0.41 (inactive) | -0.206 (inactive) | -0.29 | -0.0475 (inactive) | -0.225 | 0.224 | -0.281 | -0.181
6 | CON=C(C)CCN1CCCc2nc(C)c(C)cc21 | -0.411 | -0.205 | -0.0266 | 0.28 | 0.512 | 0.397 | 0.908 | 0.885 (inactive) | 0.192 | 0.12 | 1.43 | -0.596 (inactive) | -0.837 (inactive) | 0.0921 (inactive) | 1.92 | 0.0129 (inactive) | -0.0179 | 0.513 | 0.632 | 0.0376
7 | CCc1cc2c(nc1CC)CCN(CCC(C)=NOC(C)CN1CCCCc3nc(C)c(C)cc31)C2 (stereo not given) | -0.154 | 1.24 | -0.073 | 0.541 | 1.11 | 0.946 | 1.07 | 0.795 (inactive) | 0.544 | -0.174 | 1.49 | -0.379 (inactive) | -16.2 (active) | -0.755 (inactive) | 2.42 | 0.546 (inactive) | 0.0809 | 0.932 | 1.08 | 0.142
8 | C[C@H]1CC[C@H]2C(=O)O[C@H](CO)CN2[C@@H]1c1ccc(Br)cc1 | -0.334 | 0.544 | -0.166 | 0.051 | -0.288 | -0.102 | -0.238 | 1.11 (inactive) | -0.148 | 0.2 | 0.995 | -1.57 (inactive) | -16.2 (active) | -3.33 (inactive) | 0.139 | 1.88 (inactive) | -0.141 | 0.417 | -0.811 | -0.0738
9 | COCOc1ccc(Br)cc1C(=O)C=Cc1ccc2c(c1)OCO2 | -0.289 | 0.738 | -0.0878 | 0.313 | 0.315 | -0.302 | -0.645 | -2.06 (inactive) | 0.13 | -0.226 | 0.253 | -0.827 (inactive) | -7.01 (inactive) | 32.1 (active) | -0.57 | 0.368 (inactive) | -0.16 | 0.698 | 0.0871 | -0.0834
10 | CC(C)=CCCC(C)=CCON=C1C[C@@H](O)[C@@H](O)[C@@H]2[C@@H]3C(=O)N(C4CCCCC4)C(=O)[C@@H]3CC[C@H]12 | -0.317 | 0.396 | -0.0725 | 0.548 | 0.535 | 0.475 | 0.255 | 0.0864 (inactive) | 0.53 | 0.408 | 1.52 | 0.194 (inactive) | -0.312 (inactive) | -0.382 (inactive) | 0.341 | 0.474 (inactive) | -0.0575 | 1.07 | 0.789 | 0.0065
11 | CC(C)=NOC(C)CN1CCCCc2nc(C)c(C)cc21 (stereo not given) | -0.216 | 0.927 | -0.0858 | 0.0948 | -0.134 | 0.152 | 0.093 | 0.265 (inactive) | 0.142 | 0.0695 | 0.434 | -0.139 (inactive) | -0.104 (inactive) | -0.0334 (inactive) | 1.04 | 0.194 (inactive) | -0.0441 | 0.634 | -0.0247 | -0.027
12 | CCN1C(=O)[C@H]2[C@H]3[C@H](O)[C@H](O)CC(=NO[C@@H]4O[C@H](CO)[C@@H](O)[C@H](O)[C@H]4O)[C@H]3CC[C@H]2C1=O | -0.396 | 1.06 | -0.138 | 0.235 | 1 | 0.259 | 0.108 | -1.07 (inactive) | 0.293 | 0.0274 | -0.26 | -0.862 (inactive) | -0.238 (inactive) | -0.14 (inactive) | -0.127 | 0.12 (inactive) | -0.204 | 0.484 | 0.65 | -0.128
